According to PubChem BioAssay (NCATS):
Values joined by “and” are separate entries in the source; they are usually repeats but may differ in a detail not shown here. Equal values may be shown once. Results filed as inconclusive are left out. Where a structure was tested more than once in an assay, its records may differ in their call. Active and inactive are the calls of the source. Unless noted, calls follow the shape of the dose curve; as a rule, active = well fitted curve in the direction sought with a large enough effect; inconclusive = small, poorly fitted or top-dose-only effect, or another doubt; inactive = no such curve, though single readings can be large; an effect the other way counts as inactive or inconclusive.

What was measured:
[1] = AP1 Signaling Pathway (AID 357; active = well fitted curve in either direction with a large enough effect, not every such curve was filed as active;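 also: ME-180 reporter cells stimulated with EGF at its EC50 level; % is scaled to controls: 0 for no effect and ±100 for the full control effect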); details: ME-180 AP-1-bla reporter, EGF-induced, beta-lactamase ratio, 5 h
Outline: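 A ratiometric CCF4 readout (405 nm excitation; 460 and 530 nm emission) quantified AP-1-driven beta-lactamase in ME-180 cells after 5 h with compound and EC50 EGF; AC50 values were derived for activators and inhibitors.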

[2] = target: Cytochrome P450 1A2 (Homo sapiens) (UniProt P05177); assay: p450-cyp1a2 (AID 410; calls by dose curve; also: potency is read from the fitted curve at half-maximal effect;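 as to activity change, negative = inhibition: -100% = full effect of reference inhibitor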); details: recombinant CYP1A2, luciferin-ME demethylation, luminescence; series mostly up to 57 µM
Sequence of Cytochrome P450 1A2 (Homo sapiens) (P05177 whole entry, looked up): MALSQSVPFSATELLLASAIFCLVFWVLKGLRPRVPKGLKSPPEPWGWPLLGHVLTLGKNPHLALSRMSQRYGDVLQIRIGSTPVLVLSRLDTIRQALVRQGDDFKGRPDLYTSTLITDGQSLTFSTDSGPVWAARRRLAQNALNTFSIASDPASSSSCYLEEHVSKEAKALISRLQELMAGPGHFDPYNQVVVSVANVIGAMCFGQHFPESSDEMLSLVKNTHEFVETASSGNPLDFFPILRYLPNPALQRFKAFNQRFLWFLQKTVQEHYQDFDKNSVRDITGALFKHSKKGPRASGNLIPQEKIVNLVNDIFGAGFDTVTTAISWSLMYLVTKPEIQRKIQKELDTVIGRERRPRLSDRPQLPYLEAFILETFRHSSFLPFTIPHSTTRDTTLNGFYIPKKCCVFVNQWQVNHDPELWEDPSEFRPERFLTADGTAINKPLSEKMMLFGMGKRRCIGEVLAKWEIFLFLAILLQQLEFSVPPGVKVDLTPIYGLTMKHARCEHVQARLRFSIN
Outline: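 20nM CYP1A2 with 100uM Luciferin-ME (at Km) in 100mM KPO4; compound preincubated 10 min, NADPH regeneration added, 60 min at room temperature. Luciferin quantified by luminescence after detection reagent; normalized to 57 uM furafylline.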

[3] = Stat Signaling Pathway (AID 446; active = well fitted curve in either direction with a large enough effect, not every such curve was filed as active;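 also: ME-180 cervical cancer cells given 40 pM IL-6 alongside compound; SIE-controlled beta-lactamase reporter measured as 460/530 nm FRET emission ratio; % is scaled to controls: 0 for no effect and ±100 for the full control effect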); details: ME-180 SIE beta-lactamase reporter, IL-6 stimulated, 5 h
Outline: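 ME-180 cells carrying a SIE-driven beta-lactamase reporter are stimulated with 40 pM IL-6 for 5 h at 37C in the presence of compound. The 460/530 nm FRET substrate ratio is read after 2.5 h at RT. Data are normalised to 300 pM IL-6 and to 125 nM JAK inhibitor controls.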

[4] = target: Glucocorticoid receptor (Homo sapiens) (UniProt P04150); assay: GR-GFP Redistribution (AID 450;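 active = compounds whose dose series gives a full or clear partial fitted curve of increased nuclear translocation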; also: potency is read from the fitted curve at half-maximal effect); details: U2OS GR-GFP nuclear translocation, laser cytometry, 2 h
Sequence of Glucocorticoid receptor (Homo sapiens) (P04150 whole entry, looked up, the tested form may be a part): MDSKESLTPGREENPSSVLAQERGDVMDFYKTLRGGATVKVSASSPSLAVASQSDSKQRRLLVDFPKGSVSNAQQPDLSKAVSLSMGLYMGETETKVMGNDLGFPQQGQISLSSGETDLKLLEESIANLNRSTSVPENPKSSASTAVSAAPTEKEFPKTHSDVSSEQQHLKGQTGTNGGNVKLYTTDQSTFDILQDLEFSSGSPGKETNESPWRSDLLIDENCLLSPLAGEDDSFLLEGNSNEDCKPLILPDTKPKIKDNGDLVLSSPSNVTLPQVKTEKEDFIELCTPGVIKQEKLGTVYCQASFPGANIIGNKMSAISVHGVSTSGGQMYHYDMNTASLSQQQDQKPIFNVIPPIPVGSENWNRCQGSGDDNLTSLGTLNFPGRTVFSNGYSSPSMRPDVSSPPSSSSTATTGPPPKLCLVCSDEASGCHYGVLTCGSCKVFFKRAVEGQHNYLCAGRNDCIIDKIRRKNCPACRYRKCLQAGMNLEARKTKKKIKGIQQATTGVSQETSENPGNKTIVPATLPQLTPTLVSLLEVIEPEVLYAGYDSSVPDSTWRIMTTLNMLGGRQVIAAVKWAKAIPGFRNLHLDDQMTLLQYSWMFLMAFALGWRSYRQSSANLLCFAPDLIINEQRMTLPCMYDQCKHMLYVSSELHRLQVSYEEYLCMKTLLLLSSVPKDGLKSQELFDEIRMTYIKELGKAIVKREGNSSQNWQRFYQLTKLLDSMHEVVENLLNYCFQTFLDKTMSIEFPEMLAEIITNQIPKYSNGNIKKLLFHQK

[5] = target: Glucocorticoid receptor (Homo sapiens) (UniProt P04150); assay: GR-EFC Redistribution (AID 451; calls by dose curve; also: potency is read from the fitted curve at half-maximal effect); details: CHO-K1 GR-EFC translocation, beta-gal luminescence, 2 h
Outline: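 CHO-K1 cells expressing nuclear EA and GR-ED fragments of b-gal; compounds titrated up to 46 uM final, 2 h at 37 C. GR nuclear translocation read as complemented b-gal luminescence after 1 h RT detection.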

[6] = target: Mitogen-activated protein kinase 10 (Mus musculus) (UniProt Q61831); assay: JNK3 AlphaScreen Assay (AID 530; active = well fitted curve in either direction with a large enough effect, not every such curve was filed as active;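 also: kinase came from lysate of stimulated human HepG2 cells; signal reports phosphorylation of biotinylated GST-cJun 1-79 at Ser73 with 10 µM ATP; % is scaled to controls: 0 for no effect and ±100 for the full control effect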); details: JNK3 lysate, c-Jun phosphorylation; series mostly up to 57.1 µM
Outline: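 Pre-activated (IL-1β/TNFα) JNK3 in HepG2 lysates phosphorylates biotin-GST-cJun(1-79), 10 uM ATP; anti-phospho-cJun(Ser73) AlphaScreen read at room temperature, pH 7.6 Tris buffer. Compounds pre-incubated 15 min as titrations.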

[7] = target: 3',5'-cyclic-AMP phosphodiesterase 4B (Homo sapiens) (UniProt Q07343); assay: qHTS Assay for Inhibitors of PDE-IV (AID 607; active = well fitted activation curve with a large enough effect in the main read-out, with a control signal flat, not every such curve was filed as active; also: potency is read from the fitted curve at half-maximal effect); details: HEK293 ACTOne CNG channel cells, membrane potential fluorescence; series mostly up to 22.9 µM
Sequence of 3',5'-cyclic-AMP phosphodiesterase 4B (Homo sapiens) (Q07343 whole entry, looked up): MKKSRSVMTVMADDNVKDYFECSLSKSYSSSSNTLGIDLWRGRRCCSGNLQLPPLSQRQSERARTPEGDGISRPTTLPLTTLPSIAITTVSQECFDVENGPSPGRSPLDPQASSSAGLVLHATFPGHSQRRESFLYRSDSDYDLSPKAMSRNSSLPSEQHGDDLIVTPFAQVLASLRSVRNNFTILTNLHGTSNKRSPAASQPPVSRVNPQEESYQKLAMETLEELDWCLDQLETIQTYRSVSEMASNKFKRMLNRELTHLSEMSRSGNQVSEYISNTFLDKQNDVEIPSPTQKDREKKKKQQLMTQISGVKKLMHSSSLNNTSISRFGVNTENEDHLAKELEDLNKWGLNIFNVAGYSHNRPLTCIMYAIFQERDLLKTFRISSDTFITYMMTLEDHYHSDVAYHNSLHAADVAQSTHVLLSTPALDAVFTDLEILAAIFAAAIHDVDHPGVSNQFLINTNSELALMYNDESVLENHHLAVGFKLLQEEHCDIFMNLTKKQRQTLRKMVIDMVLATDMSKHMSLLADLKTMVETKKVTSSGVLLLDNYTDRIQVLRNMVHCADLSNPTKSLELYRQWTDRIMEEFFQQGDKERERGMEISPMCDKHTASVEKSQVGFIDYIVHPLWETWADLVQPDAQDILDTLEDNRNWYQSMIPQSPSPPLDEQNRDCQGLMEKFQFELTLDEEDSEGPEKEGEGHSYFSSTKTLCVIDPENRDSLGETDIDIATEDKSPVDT
Outline: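 HEK293 ACTOne cells with CNG channel (1000/well), endogenous PDE4; membrane potential dye, compounds up to 22.9 uM final. Fluorescence Ex 535/Em 590; RO 20-1724 (100 uM final) as reference.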

[8] = target: Cytochrome P450 3A4 (Homo sapiens) (UniProt P08684); assay: qHTS Assay for Activators of Cytochrome P450 3A4 (AID 885); details: recombinant CYP3A4, Luciferin-PPXE luminescence, 60 min; series mostly up to 57.1 µM; also: nearly all actives have a fitted effect of over 65% in size
Sequence of Cytochrome P450 3A4 (Homo sapiens) (P08684 whole entry, looked up): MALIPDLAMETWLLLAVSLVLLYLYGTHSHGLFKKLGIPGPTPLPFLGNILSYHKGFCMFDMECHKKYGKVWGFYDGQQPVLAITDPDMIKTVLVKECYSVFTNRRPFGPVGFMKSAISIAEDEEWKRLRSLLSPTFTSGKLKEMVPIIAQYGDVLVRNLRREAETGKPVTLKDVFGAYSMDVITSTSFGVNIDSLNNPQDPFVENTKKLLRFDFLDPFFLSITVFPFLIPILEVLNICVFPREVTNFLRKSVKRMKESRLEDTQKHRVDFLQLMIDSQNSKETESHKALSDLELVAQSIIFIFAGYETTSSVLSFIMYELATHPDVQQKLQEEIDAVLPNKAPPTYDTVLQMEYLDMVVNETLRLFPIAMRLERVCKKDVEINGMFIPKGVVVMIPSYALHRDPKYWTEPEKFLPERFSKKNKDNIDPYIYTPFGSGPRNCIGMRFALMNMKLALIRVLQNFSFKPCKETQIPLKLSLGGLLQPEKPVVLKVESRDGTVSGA
Outline: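 Human CYP3A4 (20 nM) with Luciferin-PPXE at 25 uM (its KM) in 200 mM KPO4; 10 min compound preincubation, then NADPH regeneration and 60 min reaction at RT. Luciferin read by luminescence; normalized to 57 uM ketoconazole full inhibition.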

[9] = target: Cytochrome P450 2C19 (Homo sapiens) (UniProt P33261); assay: qHTS Assay for Inhibitors and Substrates of Cytochrome P450 2C19 (AID 899); details: recombinant CYP2C19, luciferin-H EGE luminescence; series mostly up to 57.1 µM; also: nearly all actives have a fitted effect of over 60% in size; also: potency is read from the fitted curve at half-maximal effect
Sequence of Cytochrome P450 2C19 (Homo sapiens) (P33261 whole entry, looked up): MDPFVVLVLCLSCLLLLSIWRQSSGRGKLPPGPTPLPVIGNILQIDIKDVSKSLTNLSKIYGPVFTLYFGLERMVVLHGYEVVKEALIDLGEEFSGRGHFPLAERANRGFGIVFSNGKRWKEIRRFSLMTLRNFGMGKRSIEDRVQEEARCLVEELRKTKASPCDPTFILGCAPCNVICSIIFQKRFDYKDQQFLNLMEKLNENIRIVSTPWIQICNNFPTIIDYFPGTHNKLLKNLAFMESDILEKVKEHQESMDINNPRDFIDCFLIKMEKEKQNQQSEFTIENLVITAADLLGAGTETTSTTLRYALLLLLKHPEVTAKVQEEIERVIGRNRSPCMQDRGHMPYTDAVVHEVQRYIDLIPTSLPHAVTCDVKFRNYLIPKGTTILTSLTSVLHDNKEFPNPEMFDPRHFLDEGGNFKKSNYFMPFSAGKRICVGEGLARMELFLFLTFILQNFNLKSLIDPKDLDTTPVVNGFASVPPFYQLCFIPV
Outline: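 Luminescent read-out of luciferin formed from Luciferin-H EGE (10uM, equal to KM). Enzyme 5nM in 50mM KPO4; compound added, 10 min at 37C, then NADPH regenerating system for 60 min at 37C. Full inhibition defined by 57uM ketoconazole.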

[10] = qHTS Assay for Lipid Storage Modulators (AID 1519; calls by dose curve); details: Drosophila S3 cells, BODIPY lipid droplet/cell ratio, laser cytometry, cells loaded with oleic acid
Outline: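 Cells seeded at 5,000 per well were treated with compounds over a concentration series and loaded with oleic acid (400 uM, as added). Lipid droplet fluorescence (488 nm excitation, 500-530 nm channel) was read by laser-scanning cytometry and normalized to 20 uM Triacsin C.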

[11] = test system: Zika virus NS2B-NS3 protease; assay: Primary screen GU AMC qHTS for Zika virus inhibitors (AID 1347154); details: Zika NS2B-NS3 unlinked protease, AMC fluorogenic substrate; series mostly up to 54.1 µM;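 also: 0% = no-inhibitor control and -100% = no-enzyme control; nearly all actives have a fitted effect of over 70% in size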
Outline: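 Unlinked Zika NS2B hydrophilic domain–NS3 protease complex at 25 nM in 10 mM Tris-HCl pH 8.0, 0.01% Tween 20, with an AMC peptide substrate. Fluorescence change (340/450 nm) over 15 min at room temperature, normalized to controls, fitted to 4-parameter Hill.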

[12] = Primary qHTS for small molecule stabilizers of the endoplasmic reticulum resident proteome: Secreted ER Calcium Modulated Protein (SERCaMP) assay (AID 1508630); details: SH-SY5Y GLuc-SERCaMP (Gaussia luciferase released on ER calcium loss) secretion, thapsigargin, luminescence; series mostly up to 38.4 µM; also: potency is read from the fitted curve at half-maximal effect
Outline: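 GLuc-SERCaMP-expressing SH-SY5Y cells, pretreated 16 h with compound, are challenged with thapsigargin to empty ER calcium stores; after 4 h, coelenterazine is added directly to the medium and luminescence is imaged.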

[13] = target: Ubiquitin carboxyl-terminal hydrolase 1 (Homo sapiens) (UniProt O94782); assay: Inhibitors of USP1/UAF1: Pilot qHTS (AID 504865); details: purified USP1/UAF1, Ub-rhodamine cleavage fluorescence; series mostly up to 114 µM;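 also: rhodamine fluorescence freed from ubiquitin-rhodamine substrate followed over time; top concentration of the series differs between compounds; % is scaled to controls: 0 for no effect and ±100 for the full control effect; nearly all actives have a fitted effect of over 35% in size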
Sequence of Ubiquitin carboxyl-terminal hydrolase 1 (Homo sapiens) (O94782 whole entry, looked up): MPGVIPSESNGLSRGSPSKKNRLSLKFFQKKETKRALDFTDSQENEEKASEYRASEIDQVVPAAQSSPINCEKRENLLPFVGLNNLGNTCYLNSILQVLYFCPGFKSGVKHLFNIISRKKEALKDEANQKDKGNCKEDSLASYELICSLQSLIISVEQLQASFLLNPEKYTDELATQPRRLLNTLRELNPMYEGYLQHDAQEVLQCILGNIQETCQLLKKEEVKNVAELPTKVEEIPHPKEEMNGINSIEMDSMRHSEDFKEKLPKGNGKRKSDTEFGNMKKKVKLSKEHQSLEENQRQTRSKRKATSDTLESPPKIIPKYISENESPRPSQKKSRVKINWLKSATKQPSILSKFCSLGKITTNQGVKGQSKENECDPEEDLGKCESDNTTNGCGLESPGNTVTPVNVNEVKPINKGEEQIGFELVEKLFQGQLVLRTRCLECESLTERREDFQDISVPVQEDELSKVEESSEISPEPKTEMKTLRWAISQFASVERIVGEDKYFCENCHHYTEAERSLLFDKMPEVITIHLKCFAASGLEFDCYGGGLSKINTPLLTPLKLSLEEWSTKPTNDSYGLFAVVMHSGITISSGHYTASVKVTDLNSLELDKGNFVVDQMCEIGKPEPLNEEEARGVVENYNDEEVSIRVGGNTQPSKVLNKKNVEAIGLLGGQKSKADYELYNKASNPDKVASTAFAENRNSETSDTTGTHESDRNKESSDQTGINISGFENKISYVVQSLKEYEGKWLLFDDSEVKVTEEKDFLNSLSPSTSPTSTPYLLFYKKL
Outline: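 In 50mM HEPES pH 7.8 containing 0.5mM EDTA, 1mM TCEP, 0.1 mg/ml BSA and 0.01% Tween-20, 1nM USP1/UAF1 is exposed to compound for 15 min, then Ub-Rho (150nM final) is added and fluorescence is read over time.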

[14] = target: DNA dC->dU-editing enzyme APOBEC-3G (Homo sapiens) (UniProt Q9HC16); assay: qHTS for inhibitors of Vif-A3G interactions: Validation (AID 588379); details: Vif-A3G protein interaction assay; series mostly up to 46.1 µM; also: 0% is about no effect
Sequence of DNA dC->dU-editing enzyme APOBEC-3G (Homo sapiens) (Q9HC16 whole entry, looked up): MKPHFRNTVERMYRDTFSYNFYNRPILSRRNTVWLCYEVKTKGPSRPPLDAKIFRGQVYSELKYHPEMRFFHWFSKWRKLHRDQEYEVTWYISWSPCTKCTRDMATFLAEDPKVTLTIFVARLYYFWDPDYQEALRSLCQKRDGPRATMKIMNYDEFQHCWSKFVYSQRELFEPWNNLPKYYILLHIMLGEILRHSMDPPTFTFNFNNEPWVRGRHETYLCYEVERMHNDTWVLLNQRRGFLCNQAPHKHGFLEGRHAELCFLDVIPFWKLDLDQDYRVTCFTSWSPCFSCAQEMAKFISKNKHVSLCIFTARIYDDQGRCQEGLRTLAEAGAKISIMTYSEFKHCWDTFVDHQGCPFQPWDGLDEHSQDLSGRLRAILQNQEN
Outline: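 HeLa cells stably expressing Vif and A3G-eYFP, 700 cells/well, incubated overnight at 37 deg C, then exposed to compound overnight at 37 deg C. Inhibition of Vif-mediated degradation read as increased yellow fluorescence (Ex 488/Em 500-530) by laser-scanning cytometry.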

[15] = NFAT Signaling Pathway (AID 444; active = well fitted curve in either direction with a large enough effect, not every such curve was filed as active;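 also: carbachol stimulus at about its EC50 of 1 µM final; % is scaled to controls: 0 for no effect and ±100 for the full control effect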); details: Jurkat NFAT-bla M1, carbachol, beta-lactamase ratio, 5 h; at 38 µM (top of the series)
Outline: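 Jurkat cells with NFAT-driven β-lactamase reporter and co-expressed M1 receptor, stimulated with carbachol (final 1 uM, ~EC50), compound titration, 5 h at 37 °C. CCF4 loaded 1 h at RT; 460/530 nm ratio gave %activity and AC50.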

[16] = target: Cytochrome P450 2C9 (Homo sapiens) (UniProt P11712); assay: qHTS Assay for Inhibitors and Substrates of Cytochrome P450 2C9 (AID 883); details: recombinant CYP2C9, luciferin-H luminescence, 60 min; series mostly up to 57.1 µM; also: % is scaled to controls: 0 for no effect and ±100 for the full control effect; nearly all actives have a fitted effect of over 60% in size
Outline: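 10nM CYP2C9 + 100uM Luciferin-H (=KM), 25mM KPO4; cpd 10 min 37C; NADPH regen, 60 min 37C; stop/detect with P450 Glo-Buffer 20 min; luminescence. Norm. to 57uM sulphaphenazole as full inhibition.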

[17] = target: Guanine nucleotide-binding protein G(i) subunit alpha-1 (Homo sapiens) (UniProt P63096); assay: qHTS Assay for Inhibitors of RGS12 GoLoco Motif Activity (Green Fluorophore) (AID 879); details: Galphai1/FITC-RGS12 GoLoco peptide, fluorescence polarization; series mostly up to 57.1 µM;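 also: 0% = labeled peptide with Gαi1 and full inhibition = labeled peptide alone without protein; negative values mean loss of peptide binding seen as reduced polarization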
Outline: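 Fluorescence polarization assay: 50 nM Gαi1 with 10 nM FITC-labeled RGS12 GoLoco peptide in 10 mM Tris pH 7.5, 150 mM NaCl, 0.1 mM GDP, 0.05% NP40, 10 min at room temperature with compound.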

[18] = target: Pyruvate kinase PKM (Homo sapiens) (UniProt P14618); assay: qHTS Assay for Activators of Human Muscle Pyruvate Kinase (AID 954; active = well fitted curve in the direction sought with a large enough effect, not every such curve was filed as active;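 also: 0% = uninhibited enzyme and -100% = no enzyme or full thiadiazolimine inhibition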); details: purified human muscle pyruvate kinase, luciferase-coupled luminescence, 1 h; series mostly up to 57.5 µM
Sequence of Pyruvate kinase PKM (Homo sapiens) (P14618 whole entry, looked up): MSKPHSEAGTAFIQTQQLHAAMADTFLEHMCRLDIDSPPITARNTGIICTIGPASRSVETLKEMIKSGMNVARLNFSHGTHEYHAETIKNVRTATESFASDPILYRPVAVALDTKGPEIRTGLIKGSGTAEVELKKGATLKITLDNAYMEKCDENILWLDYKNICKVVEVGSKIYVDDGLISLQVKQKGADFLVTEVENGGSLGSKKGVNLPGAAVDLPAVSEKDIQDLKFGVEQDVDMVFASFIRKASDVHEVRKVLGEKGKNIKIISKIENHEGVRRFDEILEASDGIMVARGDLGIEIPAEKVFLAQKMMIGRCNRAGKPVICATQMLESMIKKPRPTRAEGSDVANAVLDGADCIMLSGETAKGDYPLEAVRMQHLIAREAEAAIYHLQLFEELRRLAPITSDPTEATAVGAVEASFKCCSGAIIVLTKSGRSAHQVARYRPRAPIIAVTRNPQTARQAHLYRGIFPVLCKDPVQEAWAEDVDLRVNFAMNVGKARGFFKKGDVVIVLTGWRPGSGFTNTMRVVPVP
Outline: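 Purified human PKM2 (0.1 nM) with 0.5 mM PEP (Km) and 0.1 mM ADP in 50 mM imidazole pH 7.2, KCl, MgCl2, 1 h at room temperature; ATP formed read by coupled luciferase luminescence. Normalized to no-enzyme/110 uM thiadiazolimine inhibition; 0.3 nM enzyme column for activation.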

[19] = target: alpha-glucosidase (Oryza sativa, rice) (UniProt Q653V4); assay: Counterscreen for Glucocerebrosidase Inhibitors: qHTS Assay for Rice alpha-Glucosidase at pH 5.0 (AID 997); details: rice alpha-glucosidase enzyme activity; series mostly up to 76.9 µM;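 also: 0% = full activity with enzyme and -100% = basal without enzyme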
Outline: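 Rice alpha-glucosidase (4 nM final) with 400 uM 4-methylumbelliferyl-alpha-D-glucopyranoside in citrate buffer pH 5.0, 20 min at room temperature, stopped at pH 10; fluorescence 365/440 nm, compounds 0.7 nM–77 uM, AC50 from Hill fits.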

[20] = measured here: cell count channel max response
[21] = measured here: lipid channel max response

CC[N+](C)(CC)CCC[n+]1c(-c2ccccc2)c2cc(N)ccc2c2ccc(N)cc21
inactive: activity change, negative = inhibition ([1]; at 17.2 µM (top of the series)) 5.27% | activity, negative = inhibition ([3]; at 17.2 µM (top of the series)) -13.1% | Potency [4] > 20.6 µM | Potency [5] > 20.6 µM | Potency [6] | Potency [7] | Potency [8] | activity change, negative = inhibition ([10]; at 25.7 µM (top of the series)) 0.117% | Potency [11] | Potency [12]
-4.14%: max response [10, 20]
active: Potency [2] 12.6 µM | Potency [9] 1.58 µM
-3.68%: max response [10, 21]

C[C@@](N)(C(=O)O)c1ccc(S(=O)(=O)O)cc1
inactive: Potency [2] | Potency [4] > 46 µM | Potency [5] > 46 µM | Potency [6] | Potency [7] | activity change, negative = inhibition ([10]; at 57.5 µM (top of the series)) -0.133% | Potency [13] | Potency [14] | Potency [11] | Potency [12]
13.8%: max response [10, 21]
9.59%: max response [10, 20]

CC(C)[C@@H]1[C@H]2CC[C@H](C2)[C@H]1N
inactive: activity change, negative = inhibition ([1]; at 38 µM (top of the series)) 17.6% | activity change, negative = inhibition [15] 2.88% | activity, negative = inhibition ([3]; at 38 µM (top of the series)) 4.64% | Potency [4] > 46 µM | Potency [5] > 46 µM | Potency [6] | Potency [7] | Potency [16] | Potency [8] | Potency [9] | activity change, negative = inhibition ([10]; at 57.5 µM (top of the series)) -6.29% | Potency [14] | Potency [11]
-17.5%: max response [10, 21]
active: Potency [12] 1 µM
inactive and 31.6 µM (active): Potency [2]
-11.1%: max response [10, 20]

N[C@]1(C(=O)O)CCc2cc(C(=O)O)ccc21
inactive: activity change, negative = inhibition ([1]; at 38 µM (top of the series)) 2.45% | activity change, negative = inhibition [15] 3.1% | activity, negative = inhibition ([3]; at 38 µM (top of the series)) -13% | Potency [4] > 46 µM | Potency [5] > 46 µM | Potency [6] | outcome [17] | outcome [18] | outcome [19] | activity change, negative = inhibition ([10]; at 57.5 µM (top of the series)) 5.84% | Potency [14] | Potency [11] | Potency [12]
14.2%: max response [10, 20]
23.6%: max response [10, 21]

CCN(CC)CCOC(=O)C1(c2ccc([N+](=O)[O-])cc2)CCCC1
-19.2% and -15.6%: max response [10, 21]
inactive and 4.77 µM (active): Potency [7]
inactive: activity change, negative = inhibition ([1]; at 17.2 µM (top of the series)) 3.14% | activity, negative = inhibition ([3]; at 17.2 µM (top of the series)) 6.83% | Potency [5] > 20.6 µM and > 46 µM | Potency [6] | Potency [8] | activity change, negative = inhibition ([10]; at 25.7 µM (top of the series)) -0.418% | activity change, negative = inhibition ([10]; at 57.5 µM (top of the series)) -3.02% | Potency [13] | Potency [14] | Potency [11] | Potency [12]
-8.14% and -12.9%: max response [10, 20]

CC(=O)N1CCN(C)CC1
active: Potency [2] 31.6 µM
-2.52%: max response [10, 20]
inactive: Potency [4] > 46 µM | Potency [5] > 46 µM | Potency [6] | activity change, negative = inhibition ([10]; at 57.5 µM (top of the series)) -3.74% | Potency [14] | Potency [11] | Potency [12]
-5.67%: max response [10, 21]

CC(C)C[C@H](NC(=O)N1CCCCCC1)C(=O)N[C@H](Cc1cn(C)c2ccccc12)C(=O)N[C@H](Cc1ccccn1)C(=O)O
9.02%: max response [10, 21]
inactive: Potency [4] > 46 µM | Potency [5] > 46 µM | Potency [6] | Potency [7] | Potency [8] | activity change, negative = inhibition ([10]; at 57.5 µM (top of the series)) -4.14% | Potency [13] | Potency [14] | Potency [11] | Potency [12]
14.7%: max response [10, 20]
